Reference: the supplement of paper PMC6555819

Legend:
Experiment in all cases: PBM binding z-score (relative to random genomic background probes); higher = stronger binding; sequences stand for … in GC…GCGATTGACAGCGTAGAATGAAGG
[1] = system: FXR:RXRa (NR concentration 270 nM, RXRa partner concentration 90 nM)
Outline: (§1)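 Random background probes are the reference for binding z-scores. These scores derive from regression-normalized fluorescence on custom Agilent 4×180K protein-binding microarrays incubated 1 h with ligand-free nuclear receptor dimers. Binding was detected with antibodies against each partner (one per run).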

[2] = system: LXRa:RXRa (NR concentration 270 nM, RXRa partner concentration 90 nM)
Outline: as §1

[3] = system: LXRa homodimer (NR concentration 270 nM)
Outline: as §1

[4] = system: LXRb:RXRa (NR concentration 270 nM, RXRa partner concentration 90 nM)
Outline: as §1

[5] = system: LXRb homodimer (NR concentration 270 nM)
Outline: as §1

[6] = system: PPARa:RXRa (NR concentration 270 nM, RXRa partner concentration 90 nM)
Outline: as §1

[7] = system: PPARg:RXRa (NR concentration 180 nM, RXRa partner concentration 90 nM)
Outline: as §1

[8] = system: PPARg:RXRa 270nM:90nM, anti-RXR (NR concentration 270 nM, RXRa partner concentration 90 nM)
Outline: as §1

[9] = system: PPARg:RXRa 30nM:10nM, anti-RXR (NR concentration 30 nM, RXRa partner concentration 10 nM)
Outline: as §1

[10] = system: PPARg:RXRa 90nM:30nM, anti-RXR (NR concentration 90 nM, RXRa partner concentration 30 nM)
Outline: as §1

Sequence | PBM binding z-score [1] | PBM binding z-score [2] | PBM binding z-score [3] | PBM binding z-score [4] | PBM binding z-score [5] | PBM binding z-score [6] | PBM binding z-score [7] | PBM binding z-score [8] | PBM binding z-score [9] | PBM binding z-score [10]
TCATATAGGTAATTGCTAGGTGAAAGTCCGATCT | 0.86 | 0.654 | 0.0873 | 0.781 | 0.17 | 1.41 | 0.771 | 2.36 | 3.67 | 3.02
CAAACTAGGCCACAGAGGTCAAAGTCCGTGCGTA | 5.06 | 5.36 | 5.33 | 5.13 | 0.98 | 5.87 | 7.19 | 6.39 | 4.5 | 5.82
GCGCCTGGGGCATCAGCAGGTTACCATAACTTAA | -0.344 | -0.299 | -0.446 | 0.294 | -1.19 | 0.454 | 0.0238 | -0.488 | -0.952 | -0.927
TCTAGCAGGCCAGCGGGTCACTCAAGAGGTACGG | 0.662 | 0.558 | -0.567 | 0.777 | -0.97 | 1.92 | 0.601 | 1.74 | 1.72 | 1.65
TCTCGGAGGACACGAAGGTCAGGGCTTTCCAGAG | 1.55 | 1.29 | 0.139 | 1.17 | -0.91 | 2.13 | 0.576 | 1.75 | 2.15 | 1.9
CCTACTGGCCCAAAGGTCATTGATTCCAATGCTC | 4.8 | 5.12 | 4.37 | 4.8 | 1.23 | 5.27 | 7.37 | 7.17 | 5.9 | 7.85
ATCTCTAGGTAACAAGTTCAGTAAAAGAGAGGAC | 0.872 | 1.08 | 1.01 | 0.953 | 1.1 | 1.81 | 1.76 | 2.11 | 0.675 | 1.82
CCTCGGAGGACAACAGGAAGTCAGAGCTGCCAGA | -0.229 | -0.454 | -0.458 | -0.667 | -0.823 | -0.671 | 0.123 | -0.726 | -1.03 | -1.13
CGAACCAGGGCATGAGTTGATAGCAAATGCCGAT | -0.0641 | -0.00251 | -0.295 | -0.304 | -1.08 | 0.552 | 1.15 | 1.2 | -0.166 | 0.593
TAGCCTAGGTCGGATCGGGCCAGTATACGCTATA | -0.358 | -0.506 | -0.432 | -0.741 | -0.754 | -0.324 | 0.0462 | -0.371 | -0.755 | -0.538
ACTAGCAGTCCAAGGGTCACTCAAGATTAGTCCG | 2.25 | 2.99 | 0.313 | 2.87 | -0.249 | 3.41 | 3.5 | 4.58 | 2.19 | 4.18
AGAATGAGATTATACGTAGATCAGGGAAGAAAGT | -0.225 | -0.715 | -0.134 | -0.538 | -0.345 | -0.566 | 1.09 | -0.183 | 0.419 | -0.327
CCTAGCAGGCCAGGGTAACTCAAGCATTTCGCTT | -0.463 | -0.678 | -0.559 | -0.682 | -1.09 | 0.0169 | -0.112 | -0.182 | -1.01 | -0.605
CGAACTAGGTCAAGGACAGTGCATCTCCGCACGC | 3.37 | 2.49 | 0.582 | 1.38 | -0.386 | 4.35 | 7.23 | 6.31 | 3.38 | 5.86
ACTTACGGGTCAACGAGGTTGTAGCACGCGTATA | 6.76 | 4.66 | 0.172 | 4 | 0.502 | 5.6 | 5.04 | 4.93 | 1.89 | 3.69
CAAACTAGGGCACAGAGGTCAAAGTCCGTGCGTA | 5.59 | 5.41 | 5.74 | 4.88 | 1.2 | 5.71 | 7.92 | 6.9 | 4.71 | 6.59
GCTAGCAGGCCATGTGGGTCACTCAATGACGGGC | -0.267 | -0.154 | -0.643 | -0.292 | -1.04 | 1.58 | 1.31 | 1.18 | -0.316 | 0.415
CGTCAAAGTTCAACTAACGTAACGTAAAGCACGC | 6.21 | 5.98 | 3.62 | 4.08 | 2.43 | 4.99 | 4.65 | 5.21 | 2.17 | 4.04
CCGACTGGAGCAAGGTTACCATAACGCACAGCCA | -0.0203 | 0.559 | 0.116 | 0.511 | -0.797 | 1.01 | 1.3 | 1.66 | 0.181 | 0.892
GCTAGCAGGCCATATGGGTCACTCAATGACGGGC | 0.207 | 0.285 | -0.185 | 0.489 | -0.907 | 1.98 | 1.57 | 1.27 | -0.31 | 0.766
GATACAGGGTCTGCTAGAGGCCAGAGTATGGAAA | -0.351 | -0.359 | -0.605 | -0.772 | -0.649 | -0.759 | 0.108 | -0.444 | -0.281 | -0.382
CGAACTAGGTCAAGGGCAGTGAATCTCCGCACGC | 3.56 | 2.14 | -0.0571 | 1.21 | -0.428 | 4.64 | 8.03 | 6.75 | 4.74 | 6.89
TCTAGCAGGCCAGAAGGTCACTCAAGAGGTACGG | 1.61 | 2.17 | 0.0558 | 1.8 | -0.711 | 3.04 | 1.46 | 2.86 | 2.27 | 2.71
